Test results: PubChem BioAssay AID489025 (Southern Research Specialized Biocontainment Screening …, 2010)
Hit rate of the full screen: of about 2,300 compounds, about 790 (34%) were called active. The rule behind the calls is not given here. Some of the results follow. Measured potencies and affinities stand elsewhere.

assay: THP-1 cell cytotoxicity, dose response, cytotoxicity control for non-replicating M. tuberculosis project (AID 489025); settings: THP-1 cell viability; series mostly up to 40 µM

Compound	outcome
O=C(Nc1ccccn1)c1ccc(C(=O)c2ccccc2)cc1	inactive
O=C(Nc1cccnc1)c1ccc(-c2ccc(Cl)cc2)o1	inactive
CCCOC(=O)c1ccc(NC(=O)c2ccc(Br)o2)cc1	inactive
CC(C)(C)c1ccc(OCCC(=O)OCC(=O)NC2CC2)cc1	inactive
O=C(NC1CCOc2ccccc21)c1ccc(Cl)nc1 (configuration not stated)	inactive
Cc1ccccc1-n1nnc2c(=O)oc3ccccc3c21	inactive
NC(=O)C1CCN(C2CC(=O)NC2=O)CC1 (configuration not stated)	inactive
O=C(c1cc2ccccc2o1)c1nc2c(n1O)CCCCC2	inactive
O=C(Nc1ncc(Cc2ccccc2)s1)C1=NCCN1	inactive
CCOC(=O)C1(O)CC(C)=NN1C(=O)c1cccc(Br)c1 (configuration not stated)	inactive
CCOC(=O)Cc1ccc(NCc2ccc(Cl)cc2)cc1	inactive
CCOC(=O)c1c(C)nc2c3ccccc3ccn12	inactive
CCOC(=O)Cc1cc(=O)n2[nH]cc(-c3ccc(Cl)cc3)c2n1	inactive
O=C1CC(N2CCN(c3ccccc3)CC2)C(=O)N1CCc1ccccc1 (configuration not stated)	inactive
CCOc1ccc(NC(=O)COC(=O)C2(C)CC2(Cl)Cl)c([N+](=O)[O-])c1 (configuration not stated)	inactive
Cc1ccc(Sc2ncccc2N)cc1	inactive
O=C(NCCCN1CCOCC1)c1ccc(CSc2ccc(Cl)cc2)cc1	inactive
Cc1ccc2oc(=O)c3cc(C(=O)NCCCN4CCCCCC4)sc3c2c1	inactive
CC(=O)N1CCC(=NNC(=O)c2cccs2)CC1	inactive
Cc1cccc(CSc2nnc(-c3ccco3)o2)c1	inactive
C#CCSc1nnc(-c2ccc([N+](=O)[O-])cc2)o1	inactive
C#CCSc1nnc(-c2ccc(O)cc2)o1	inactive
CCOc1ccc(CC(=O)N2N=C(C)CC2(O)C(F)(F)F)cc1 (configuration not stated)	inactive
O=C(CNC1CCCC1)Nc1ccc(N2CCCCCC2)cc1	inactive
COc1cc(N=c2ssnc2Cl)cc(OC)c1	inactive

Compound	outcome
N#Cc1ccc(N=c2ssnc2Cl)cc1	inactive
CC(=O)Nc1ccc(NC(=O)[C@@H]2CCCC[C@@H]2C(=O)O)cc1	inactive
CC(C)N=C1SC(CC(=O)Nc2ccccc2)C(=O)N1C(C)C (configuration not stated)	inactive
CC(C)(C)c1ccc(C(=O)N2CCCC2)s1	inactive
CC1(C)OC(c2ccccc2)=C/C(=C\C=N\NC(=O)c2ccncc2)O1	inactive
Cc1ccc(NC(=O)CCSc2nnc(-c3ccco3)o2)cc1	inactive
O=C1/C(=C/c2ccco2)CCC1C1CCCC1 (configuration not stated)	inactive
COc1ccc(CC(=O)Nc2nccs2)cc1OC	inactive
N/C(=N\OC(=O)c1cccc2ccccc12)c1cccnc1	inactive
O=C(Oc1ccc(/C=N/O)cc1)c1ccccc1Cl	inactive
Cc1ccc(-c2nnc(Cc3ccc([N+](=O)[O-])cc3)o2)cc1	inactive
O=C(Nc1nc2ccccc2[nH]1)c1cccc([N+](=O)[O-])c1	inactive
O=[N+]([O-])c1ccc2nc(SCc3cn4ccccc4n3)[nH]c2c1	inactive
N/N=C(/Cc1nc2ccccc2[nH]1)c1ccc([N+](=O)[O-])cc1	inactive
Cc1ccc2cc3c(nc2c1)OCC3	inactive
Fc1ccc(N2CCN(Cc3nnc(-c4ccccc4)o3)CC2)cc1	inactive
O=C1CCCCC1Sc1nnc(-c2ccc3c(c2)OCO3)o1 (configuration not stated)	inactive
O=C(COC(=O)c1ccccc1Cl)NCCC1=CCCCC1	inactive
Cc1ccc2c(C)ccc(O)c2n1	inactive
CN1C(=O)CC(N2CCC(c3nc4ccccc4s3)CC2)C1=O (configuration not stated)	inactive
FC(F)(F)c1ccc(NCCc2ccccc2)nc1	inactive
CN(C)/C=C1/C(=O)N(c2ccc([N+](=O)[O-])cc2)N=C1c1ccccc1	inactive
Cc1cc(C)n2nc(N)c(N=Nc3ccccc3)c2n1	inactive
S=C1CN=C(c2ccccc2)c2cc(Cl)ccc2N1	inactive
CC(C)c1ccc(N2C(=O)CC(Sc3ncn[nH]3)C2=O)cc1 (configuration not stated)	inactive

Compound	outcome
CCOC(=O)COn1c2c(c3c4no[n+]([O-])c4ccc31)CCCC2	inactive
CN(C)CCNc1c2c(c(C#N)c3nc4ccccc4n13)CCCC2	inactive
CC1=NN(c2ccccc2)C(=O)C1C(=O)c1ccccc1 (configuration not stated)	inactive
Oc1ccccc1CN1CCCC(N2CCN(c3cccc(C(F)(F)F)c3)CC2)C1 (configuration not stated)	inactive
N=C1/C(=C/c2ccc(OC(=O)c3ccco3)cc2)C(=O)N=C2SC=CN12	inactive
CCc1ccc(C2=C/C(=C/c3cccnc3)C(=O)O2)cc1	inactive
Cc1ccc(OCC(=O)OCc2c(C)noc2C)cc1C	inactive
CCOc1ccc(NC(=O)COc2ccc3c(c2)OCO3)cc1	inactive
O=C(COC(=O)c1ccccc1Br)Nc1ccccc1F	inactive
O=C(CCNc1ccc(Cl)cc1)c1cccs1	inactive
Cc1occc1-c1nnc(-c2cc([N+](=O)[O-])cc([N+](=O)[O-])c2)o1	inactive
Cc1cc(NC(=O)c2cc([N+](=O)[O-])cc([N+](=O)[O-])c2)no1	inactive
CCOC(=O)c1ccc(N=C(CC)c2c(O)n(C)c(=O)n(C)c2=O)cc1	inactive
O=C1OC(/C(=C\Nc2cc(Cl)ccc2O)[N+](=O)[O-])c2ccccc21 (configuration not stated)	inactive
COc1cccc2cc(-c3nc4ccccc4o3)c(=O)oc12	inactive
CS(=O)(=O)Cc1nc2ccccc2oc1=O	inactive
O=C(OCC(=O)N1CCCC1)c1cc(Br)ccc1Cl	inactive
CC12CC3CC(C)(C1)CC(C(=O)N1CCCC1)(C3)C2	inactive
OC(COc1ccccc1Cl)CN1CCN(CC(O)COc2ccccc2Cl)CC1 (configuration not stated)	inactive
O=C(COc1ccccc1)NCCSCc1ccc(Cl)cc1	inactive
OC(COc1ccc2ccccc2c1Br)Cn1ccnc1 (configuration not stated)	inactive
CCOC(=O)COc1ccc2c(c1)c(C(C)=O)c(C)n2Cc1ccccc1	inactive
CCOc1ccc(Cn2c(=O)oc3ccccc32)cc1	inactive
O=C(OCC#CCSc1nnc(-c2ccncc2)o1)c1cccs1	inactive
COc1ccc(COc2cccc(C=O)c2)cc1	inactive

Compound	outcome
CCOC(=O)Cc1csc(NC(=O)COc2ccc3c(c2)CCC3)n1	inactive
CCCCn1c(=O)c(C(=O)Nc2nnc(C(C)C)s2)c(O)c2ccccc21	inactive
CCCNC(=O)N1CCC(c2ccc3c(c2)OCO3)CC1	inactive
CCOC(=O)C1CCCc2c1[nH]c1c(C(N)=O)cccc21 (configuration not stated)	inactive
O=C(OCC#CCSc1nc2ccccc2o1)c1ccco1	inactive
C/C(=N\O)c1cc(Cl)ccc1O	inactive
O=C(COC(=O)c1cc(Cl)ccc1O)c1ccc2c(c1)OCO2	inactive
CCOC(=O)COc1ccc2c(=O)cc(-c3ccccc3)oc2c1	inactive
CN(C)c1ccc(/C=C2\N=C(C(C)(C)C)OC2=O)cc1	inactive
O=c1c2c([N+](=O)[O-])cc([N+](=O)[O-])cc2nc2ccccn12	inactive
O=C(OCc1cccc([N+](=O)[O-])c1)c1ccc2ccccc2n1	inactive
CSc1ccc(CNc2ncc(-c3cccc([N+](=O)[O-])c3)n2C)cc1	inactive
N[C@@H](Cc1ccccc1)c1nnc(SC/C=C/c2ccccc2)o1	inactive
CCOc1ccccc1C(=O)OCC(=O)Nc1nnc(-c2ccccc2)o1	inactive
O=C(COc1ccccc1)Nc1nnc(-c2ccc3c(c2)CCCC3)o1	inactive
O=C(Nc1nnc(-c2ccc3c(c2)CCCC3)o1)c1c(F)cccc1F	inactive
CCOc1ccc(C(=O)Nc2nnc(C3=COCCO3)o2)cc1	inactive
Cc1cccc(C(=O)Nc2nnc(-c3cccnc3)o2)c1	inactive
CCOc1ccc(-c2nnc(NC(=O)CCCOc3cccc(C)c3)o2)cc1	inactive
COc1ccc(C(=O)COC(=O)c2ccccc2O)c(OC)c1	inactive
O=Cc1ccc(OC2OCCOC2Oc2ccc(C=O)cc2)cc1 (configuration not stated)	inactive
O=C(CCN1CCN(C/C=C/c2ccccc2)CC1)Nc1ccc(Cl)cc1	inactive
COc1ccccc1C(=O)OCC(=O)Nc1ccc(Cl)cn1	inactive
C=CCOC(=O)c1ccc(-n2cnc(C)n2)nc1	inactive
NC(=O)CN1CCN(C2CC(=O)N(CCc3ccccc3)C2=O)CC1 (configuration not stated)	inactive

Compound	outcome
O=C(Nc1nnc(-c2ccc(Cl)cc2)o1)C1=COCCO1	inactive
COc1cccc(C(=O)OCC(=O)Nc2nnc(-c3ccccc3)o2)c1	inactive
O=C(Nc1nnc(-c2ccc(Cl)cc2)o1)c1cccc(N2C(=O)CCC2=O)c1	inactive
O=C(COc1ccccc1)Nc1nnc(-c2ccc(Cl)cc2)o1	inactive
Cc1ccc(C(=O)Nc2nnc(-c3ccncc3)o2)cc1	inactive
O=C(COC(=O)CC12CC3CC(CC(C3)C1)C2)Nc1cccnc1Cl	inactive
CCc1ccc(N=CC2=C(O)CC(c3ccco3)CC2=O)cc1 (configuration not stated)	inactive
C(=C\c1ccccc1)/CSc1nc2ncccc2[nH]1	inactive
CCOC(=O)C1CCN(Cc2ccc(-c3ccccc3)cc2)CC1	inactive
CCOC(=O)c1ccc(COC(=O)c2ccc(-c3nnc(-c4ccccc4)o3)cc2)o1	inactive
CCOC(=O)C1CCCN(Cc2ccc(OCc3ccccc3)cc2)C1 (configuration not stated)	inactive
CCC(=O)c1ccc(OCc2ccc(C(=O)OC)cc2)cc1	inactive
COc1ccccc1N=Cc1nc(-c2ccccc2)oc1OC(C)=O	inactive
CN(CCOCCOc1ccc(F)cc1)Cc1ccccc1	inactive
Brc1ccc(OCCCCN2CCCCC2)cc1	inactive
Cc1ccc(NC(=O)ON=C2CCCC2)cc1	inactive
O=C(COc1ccc(Cl)cc1)Nc1ccc2[nH]ncc2c1	inactive
Cc1ccc(NC(=O)COc2ccccc2)cc1Cl	inactive
CCOc1ccccc1OC(=O)c1cc2ccccc2oc1=O	inactive
Cc1cccc(OCCCCc2c(C)n[nH]c2C)c1	inactive
Cc1ccc(C(=O)NCCOc2cccc(C)c2)cc1	inactive
CCCCOC(=O)c1ccc(OC(=O)c2cccnc2)cc1	inactive
